Pf growth 96h: P. falciparum growth inhibition at 96 hour, primary screen for plastid delayed-death inhibitors. P. falciparum luciferase reporter growth, 96 h. Potency, µM (series often up to 28.7 µM), actives largely listed as inhibitors. hit rate 6.9% among 320,000. AID 504834
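Readout is luminescence from an integrated firefly luciferase in P. falciparum. Red cells, 2% hematocrit and 0.05% parasitemia final, were cultured with compound through two parasite generations (96 hours) at 37 C, 5% CO2.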
LASV entry inh: Lassa virus entry inhibition | Lassa virus pseudotype entry inhibition, cell reporter | hit rate 1.2% among 300,000 | AID 540256 | Potency, µM (highest dose often 37.9 µM), usual class: inhibitors; calls by dose curve; tested in HEK293 cells; also: nearly all actives have a fitted effect of over 50% in size
Marburg entry inh: inhibitors of Marburg virus binding or cell entry. Marburg virus pseudotyped entry inhibition, cell reporter. Potency, µM (doses to about 37.8 µM), hits mostly inhibitors. hit rate 1.8% among 300,000; calls by dose curve; tested in HEK293 cells
HCV inh: HCV inhibition; Huh7.5.1 HCVcc-Cre infection, luciferase reporter, 44 h; hit rate 3.4% among 340,000; Potency, µM (highest dose often 41.8 µM), actives largely listed as inhibitors
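1,000 cells/well; 4 h culture; + compound; + HCVcc-Cre (~0.5 moi); 44 h; luciferase substrate, RT 15 min; read 15 sec.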
HCMV inh: human cytomegalovirus inhibition; HFF cells, HCMV-luciferase reporter, 72 h; active compounds read low; activity change, negative = inhibition, % at 57.5 µM; hit rate 4.5% among 410,000; in the data active = activity change below about -60%; inconclusive = no clear call, values can overlap the other calls; inactive = above about -39%
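Compounds were evaluated in HFFs infected with an HCMV luciferase reporter virus (MOI 1 PFU/cell). Luciferase in lysates collected 72 h post infection served as the replication measure.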
Pf growth 48h: P. falciparum growth inhibition at 48 hours (one generation); P. falciparum luciferase growth in erythrocytes, 48 h; Potency, µM (highest dose often 28.7 µM), actives largely listed as inhibitors; hit rate 5.9% among 310,000; AID 504832
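Parasite viability was followed by luminescence of a genomically integrated firefly luciferase. Cultures held 0.1% parasitemia at 2% hematocrit (final), incubated under 5% CO2 at 37 C.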
Hits are given with their value; - = inactive; ? = inconclusive; . = no result shown; [ ] = another dose, or the depositor's remark. Most compounds without a hit are left out; they make up all but 14% or so of the library. Unless noted, calls follow the shape of the dose curve; as a rule, active = well fitted inhibition curve with a large enough effect; inconclusive = small, poorly fitted or top-dose-only effect, or another doubt; inactive = no such curve, though single readings can be large or run the other way.

SMILES | Pf growth 96h | LASV entry inh | Marburg entry inh | HCV inh | HCMV inh | Pf growth 48h
Cc1ccc(-c2csc(=Nc3ccccc3)n2Cc2ccc3c(c2)OCO3)cc1C | . | - | ? | . | - | .
CCOC1=CC(=O)N(CCC(=O)NCc2ccc(C)cc2)C1 | . | . | . | . | - | .
c1ccc(CSc2ncn[nH]2)nc1 | 5.2µM | - | ? | - | - | -
COc1cc(C)c(NC(=O)c2cc(C3CC3)nc3c2cnn3C(C)C)cc1OC | ? | . | . | 5.01µM | - | ?
CCCOc1ccc(/C=N/Nc2cc(N3CCOCC3)ncn2)c(O)c1 | - | . | . | ? | -101.2 | 2.08µM
COc1ccc(NC(=O)C2CCN(S(=O)(=O)c3ccc4c(c3)NC(=O)C(C)S4)CC2)cc1 (stereo not drawn) | - | - | ? | ? | ? | 9.3µM
COc1cccc(C(c2nnnn2-c2ccc3c(c2)OCCO3)N2CCC(n3c(=O)[nH]c4ccccc43)CC2)c1OC (stereo not drawn) | . | . | . | . | -97 | .
COc1ccccc1C(=O)c1c(C)c(CCC#N)n2ccccc12 | - | - | ? | ? | - | -
Cc1ccc(OCC(=O)Nc2cc(S(=O)(=O)N3CCCCC3)ccc2C)c([N+](=O)[O-])n1 | - | ? | - | - | - | -
CCN1CCN(c2ncnc3c2cnn3-c2ccc(F)cc2)CC1 | . | ? | . | . | - | .
Cc1ccc(S(=O)(=O)Nc2c(C)cc([N+](=O)[O-])cc2C)cc1 | . | - | - | - | - | .
COC(=O)[C@]12CCCCC=C1N(Cc1cccc3ccccc13)C(=O)[C@H](CC(=O)NCc1cccs1)C2 | . | . | . | . | - | .
CCc1cc2c(nc1CC)CCCN2CCOC | . | . | . | . | - | .
N#Cc1c(NC(=O)CSc2ncc(-c3ccccc3)n2CC2CCCO2)sc2c1CCCC2 (stereo not drawn) | - | 7.3µM | 5.2µM | 11µM | -62 | ?
COc1ccccc1NC(=O)CSc1nc(-c2ccc(C(C)(C)C)cc2)c(C#N)c(=O)[nH]1 | . | - | - | . | - | .
CN([C@@H](Cc1ccc(OS(=O)(=O)c2cccc3cnccc23)cc1)C(=O)N1CCN(c2ccccc2)CC1)S(=O)(=O)c1cccc2cnccc12 | 1µM | ? | ? | 2.8µM | . | 0.93µM
COc1ccc(OC)c(C(c2nnnn2C2CCCC2)N2CCN(c3ccccc3F)CC2)c1 (stereo not drawn) | ? | ? | 10µM | ? | - | 4.1µM
O=C(COc1cc(F)ccc1[N+](=O)[O-])Nc1cc(S(=O)(=O)N2CCCC2)ccc1Cl | ? | - | - | 14µM | - | -
Cc1ccc2[nH]c3c(c2c1)CN(C(=O)CN1C[C@@H](C)O[C@@H](C)C1)CC3 | . | . | - | . | . | .
c1ccc2oc(-c3csc(NCC4CCCO4)n3)cc2c1 (stereo not drawn) | - | ? | ? | 25µM | - | -
CCOc1ccc(C2=C(C=Nc3c(C)n(C)n(-c4ccccc4)c3=O)C(c3ccc(F)cc3)c3ccccc3O2)cc1 (stereo not drawn) | 0.29µM | - | - | - | . | .
CC(=O)OCC(=O)[C@H]1CC[C@H]2[C@@H]3CCC4=CC(=O)CC[C@]4(C)[C@H]3CC[C@]12C | ? | - | - | ? | - | ?
CC(C)OC(=O)CSc1nc(N2CCOCC2)c2c(c1C#N)CC(C)(C)OC2 | ? | - | ? | - | - | 4.7µM
COc1ccc(CCN(C)c2ccc(S(=O)(=O)N3CCCC3)cn2)cc1OC | -[5.75 µM] | - | - | - | - | ?
COc1ccc(Cl)cc1C(=O)Nc1ccc(S(N)(=O)=O)cc1 | - | - | - | ? | ? | -
SMILES | Pf growth 96h | LASV entry inh | Marburg entry inh | HCV inh | HCMV inh | Pf growth 48h
NC(=O)c1ccccc1OCC(=O)c1ccc(Cl)cc1 | - | ? | ? | - | - | 4.1µM
Cn1cccc1-c1cc(C(=O)N/N=C/c2ccccc2Cl)[nH]n1 | - | . | . | - | - | -
OC[C@@H]1O[C@](CO)(O[C@H]2O[C@H](CO)[C@@H](O)[C@H](O)[C@H]2O)[C@H](O)[C@H]1O | - | . | . | . | . | -
O=C(CNC(=O)c1ccco1)NCC(=O)OCc1ccc(F)cc1 | 3.3µM | - | - | - | ? | -
CC(=O)C(C(=O)Nc1c(C)cccc1C)N(Cc1ccco1)C(=O)C(=O)c1ccccc1 (stereo not drawn) | . | . | . | . | - | .
c1ccc(Oc2ccccn2)cc1 | . | - | - | - | - | .
CCCOc1cccc(C2c3c(oc4ccc(F)cc4c3=O)C(=O)N2CCCN2CCOCC2)c1 (stereo not drawn) | . | - | - | . | - | .
O=C(Nc1c(-c2ccc(F)cc2)nc2ccccn12)c1ccccc1F | . | - | ? | . | - | .
CC(NC(C)c1ccccc1Cl)C(=O)Nc1cccc(S(=O)(=O)N2CCCCC2)c1 (stereo not drawn) | 13µM | . | . | ? | ? | 10µM
CCC1(C)Cc2c(sc3nnn(Cc4ccccc4Cl)c(=O)c23)CO1 (stereo not drawn) | ? | ? | ? | ? | -60 | ?
Cc1cccc(N2C(=O)/C(=C/c3ccc(N4CCN(C)CC4)o3)C(=O)NC2=S)c1C | - | - | - | - | -64 | ?
